Measurements reported in paper PMC7862700, “An all-to-all approach to the identification of sequence-specific readers for epigenetic DNA modifications on cytosine”.

Legend:
Assay in all cases: DAPPL (digital affinity profiling via proximity ligation, sequencing); 10 mM Tris-HCl pH 7.5, 50 mM NaCl, 1 mM DTT, 4% glycerol, room temperature, 30 min; GST-TFs on glutathione beads, 16-mer random dsDNA library, 0.1% formaldehyde crosslink after washing; high values mean tight binding
Conditions in all cases: protein: recombinant; tags: N-terminal GST; dsDNA, one strand shown
FLI1 = molecular target: T1, FLI1 (Homo sapiens, UniProt Q01543 1-452)
T1 sequence: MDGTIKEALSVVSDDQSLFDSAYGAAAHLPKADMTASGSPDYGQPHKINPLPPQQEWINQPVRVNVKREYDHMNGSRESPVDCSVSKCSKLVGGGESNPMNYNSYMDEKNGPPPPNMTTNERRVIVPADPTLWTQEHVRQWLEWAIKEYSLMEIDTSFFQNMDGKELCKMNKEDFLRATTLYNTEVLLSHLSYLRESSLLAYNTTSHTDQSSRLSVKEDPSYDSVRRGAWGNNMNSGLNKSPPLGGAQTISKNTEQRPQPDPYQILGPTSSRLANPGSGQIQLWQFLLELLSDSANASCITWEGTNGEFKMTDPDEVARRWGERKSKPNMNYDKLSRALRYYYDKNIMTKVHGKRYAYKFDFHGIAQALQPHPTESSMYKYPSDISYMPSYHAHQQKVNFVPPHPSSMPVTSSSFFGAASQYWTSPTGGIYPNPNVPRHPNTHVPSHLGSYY
How it was run: (§1)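 The binding signal reported is, for every hexamer, its read frequency for a factor over its read frequency for the tag-only sample. Reads came from pools of yeast-expressed, GST-fused human transcription factors on glutathione beads, barcoded with DNA and mixed with that sample, which were incubated with 200 nmole of a random double-stranded 16-mer DNA library in Tris/NaCl/DTT/glycerol buffer at room temperature for 30 min. After washing, the pools were crosslinked with 0.1% formaldehyde, proximity-ligated with BsaI/T4 ligase for 1 h at 37 °C, PCR-amplified and sequenced on an Illumina NextSeq500.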

ELK1 = molecular target: T2, ELK1 (Homo sapiens, UniProt P19419 1-428)
T2 sequence: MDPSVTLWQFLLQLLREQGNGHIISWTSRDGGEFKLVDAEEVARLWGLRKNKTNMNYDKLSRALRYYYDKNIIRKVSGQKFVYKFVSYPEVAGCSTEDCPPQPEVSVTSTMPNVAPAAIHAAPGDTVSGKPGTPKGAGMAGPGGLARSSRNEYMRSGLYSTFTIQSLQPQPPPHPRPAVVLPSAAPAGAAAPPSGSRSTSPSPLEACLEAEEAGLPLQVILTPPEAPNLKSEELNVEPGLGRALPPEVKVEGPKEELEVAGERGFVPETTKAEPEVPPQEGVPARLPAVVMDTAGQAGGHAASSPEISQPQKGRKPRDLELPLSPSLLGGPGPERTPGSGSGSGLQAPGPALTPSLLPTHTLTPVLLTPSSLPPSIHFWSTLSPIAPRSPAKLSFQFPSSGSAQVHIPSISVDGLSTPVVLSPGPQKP
How it was run: as §1

GABPA = molecular target: T3, GABPA (Homo sapiens, UniProt Q06546 1-454)
T3 sequence: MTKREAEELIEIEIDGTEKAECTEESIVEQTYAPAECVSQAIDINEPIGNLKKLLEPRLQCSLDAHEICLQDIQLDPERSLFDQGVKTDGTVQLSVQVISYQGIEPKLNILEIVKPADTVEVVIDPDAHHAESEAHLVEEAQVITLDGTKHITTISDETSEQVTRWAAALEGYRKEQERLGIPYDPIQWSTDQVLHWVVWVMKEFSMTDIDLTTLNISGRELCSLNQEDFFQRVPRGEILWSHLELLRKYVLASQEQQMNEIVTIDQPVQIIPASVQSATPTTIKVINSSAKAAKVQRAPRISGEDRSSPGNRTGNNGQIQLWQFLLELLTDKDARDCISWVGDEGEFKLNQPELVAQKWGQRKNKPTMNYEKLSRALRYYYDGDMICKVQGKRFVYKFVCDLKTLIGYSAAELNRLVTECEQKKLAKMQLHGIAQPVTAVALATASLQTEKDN
How it was run: as §1

ERG = molecular target: T4, ERG (Homo sapiens, UniProt P11308 1-479)
T4 sequence: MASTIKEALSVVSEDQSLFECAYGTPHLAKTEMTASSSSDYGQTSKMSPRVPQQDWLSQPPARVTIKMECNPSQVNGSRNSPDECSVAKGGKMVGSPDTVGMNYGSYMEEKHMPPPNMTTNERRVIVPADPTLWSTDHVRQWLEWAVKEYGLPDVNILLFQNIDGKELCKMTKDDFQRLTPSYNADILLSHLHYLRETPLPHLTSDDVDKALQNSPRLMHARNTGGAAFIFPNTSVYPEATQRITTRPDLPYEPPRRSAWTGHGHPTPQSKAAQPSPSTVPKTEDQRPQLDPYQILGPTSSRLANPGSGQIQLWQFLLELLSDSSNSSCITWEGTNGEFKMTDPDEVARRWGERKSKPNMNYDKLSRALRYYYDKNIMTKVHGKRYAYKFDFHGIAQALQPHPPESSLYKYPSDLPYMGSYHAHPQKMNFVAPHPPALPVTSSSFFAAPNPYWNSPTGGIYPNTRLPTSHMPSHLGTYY
How it was run: as §1

ELF1 = ELF1 (Homo sapiens, UniProt P32519 1-619)
Chain of ELF1 (P32519 whole entry): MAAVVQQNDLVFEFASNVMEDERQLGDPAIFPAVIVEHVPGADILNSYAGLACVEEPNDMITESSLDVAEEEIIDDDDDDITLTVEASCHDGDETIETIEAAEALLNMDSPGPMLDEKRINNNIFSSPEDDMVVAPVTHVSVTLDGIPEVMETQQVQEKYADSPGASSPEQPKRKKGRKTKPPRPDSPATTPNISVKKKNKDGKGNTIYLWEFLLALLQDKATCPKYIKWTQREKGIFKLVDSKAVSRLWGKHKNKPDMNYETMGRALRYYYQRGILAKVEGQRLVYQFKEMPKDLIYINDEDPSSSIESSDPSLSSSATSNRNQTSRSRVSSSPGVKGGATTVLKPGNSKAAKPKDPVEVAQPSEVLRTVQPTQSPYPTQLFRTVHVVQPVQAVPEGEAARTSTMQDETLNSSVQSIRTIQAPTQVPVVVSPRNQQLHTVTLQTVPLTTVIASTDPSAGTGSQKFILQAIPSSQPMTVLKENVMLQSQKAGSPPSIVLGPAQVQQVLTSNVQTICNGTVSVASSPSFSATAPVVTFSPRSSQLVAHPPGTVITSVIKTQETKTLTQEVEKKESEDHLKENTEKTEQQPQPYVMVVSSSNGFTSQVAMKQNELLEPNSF
How it was run: as §1

EHF = molecular target: T5, EHF (Homo sapiens, UniProt Q9NZC4 1-300)
T5 sequence: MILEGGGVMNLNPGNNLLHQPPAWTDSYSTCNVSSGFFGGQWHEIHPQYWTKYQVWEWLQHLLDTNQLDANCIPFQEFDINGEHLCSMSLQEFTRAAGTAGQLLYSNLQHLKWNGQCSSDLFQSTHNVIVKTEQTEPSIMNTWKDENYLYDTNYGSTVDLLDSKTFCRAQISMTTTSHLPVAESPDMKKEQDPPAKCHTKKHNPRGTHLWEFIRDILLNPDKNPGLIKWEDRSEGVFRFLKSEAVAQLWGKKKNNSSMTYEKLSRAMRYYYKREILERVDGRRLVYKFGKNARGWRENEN
How it was run: as §1

SPI1 = SPI1 (Homo sapiens, UniProt P17947 1-270)
How it was run: as §1

SPIB = SPIB (Homo sapiens, UniProt Q01892 1-262)
Chain of SPIB (Q01892 whole entry): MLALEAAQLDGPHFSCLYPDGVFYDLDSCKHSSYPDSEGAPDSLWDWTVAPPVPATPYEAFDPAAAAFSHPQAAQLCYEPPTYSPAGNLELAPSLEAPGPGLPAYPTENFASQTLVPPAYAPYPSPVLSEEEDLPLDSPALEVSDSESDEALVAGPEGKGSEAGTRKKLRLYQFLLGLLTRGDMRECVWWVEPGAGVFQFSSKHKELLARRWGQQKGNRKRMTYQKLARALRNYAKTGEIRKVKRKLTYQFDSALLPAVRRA
How it was run: as §1

ELK3 = molecular target: T6, ELK3 (Homo sapiens, UniProt P41970 1-407)
T6 sequence: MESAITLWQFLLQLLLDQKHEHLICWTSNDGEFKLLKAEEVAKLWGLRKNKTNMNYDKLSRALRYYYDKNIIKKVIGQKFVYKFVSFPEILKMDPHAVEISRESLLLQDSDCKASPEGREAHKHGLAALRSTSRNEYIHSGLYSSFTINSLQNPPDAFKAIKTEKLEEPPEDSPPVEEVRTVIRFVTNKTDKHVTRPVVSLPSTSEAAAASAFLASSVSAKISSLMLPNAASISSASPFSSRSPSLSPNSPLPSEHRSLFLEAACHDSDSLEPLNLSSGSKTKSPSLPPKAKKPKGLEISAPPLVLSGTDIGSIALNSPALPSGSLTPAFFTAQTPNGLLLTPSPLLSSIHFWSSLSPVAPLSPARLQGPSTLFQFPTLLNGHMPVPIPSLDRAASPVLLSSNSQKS
How it was run: as §1

Sequence | binding signal (FLI1) | binding signal (ELK1) | binding signal (GABPA) | binding signal (ERG) | binding signal (ELF1) | binding signal (EHF) | binding signal (SPI1) | binding signal (SPIB) | binding signal (ELK3)
ACTTTC | 1.55 fold enrichment (6-mer frequency, TF over GST control) | 1.65 fold enrichment (6-mer frequency, TF over GST control) | 1.59 fold enrichment (6-mer frequency, TF over GST control) | 1.46 fold enrichment (6-mer frequency, TF over GST control) | 1.63 fold enrichment (6-mer frequency, TF over GST control) | 1.59 fold enrichment (6-mer frequency, TF over GST control) | 1.66 fold enrichment (6-mer frequency, TF over GST control) | 1.7 fold enrichment (6-mer frequency, TF over GST control) | 1.62 fold enrichment (6-mer frequency, TF over GST control)
TTCCTT | 1.88 fold enrichment (6-mer frequency, TF over GST control) | 1.79 fold enrichment (6-mer frequency, TF over GST control) | 1.84 fold enrichment (6-mer frequency, TF over GST control) | 2.11 fold enrichment (6-mer frequency, TF over GST control) | 1.96 fold enrichment (6-mer frequency, TF over GST control) | 2.02 fold enrichment (6-mer frequency, TF over GST control) | 2.25 fold enrichment (6-mer frequency, TF over GST control) | 2.01 fold enrichment (6-mer frequency, TF over GST control) | 2.09 fold enrichment (6-mer frequency, TF over GST control)
ATGGTA | 1.39 fold enrichment (6-mer frequency, TF over GST control) | 1.44 fold enrichment (6-mer frequency, TF over GST control) | 1.39 fold enrichment (6-mer frequency, TF over GST control) | 1.33 fold enrichment (6-mer frequency, TF over GST control) | 1.36 fold enrichment (6-mer frequency, TF over GST control) | 1.43 fold enrichment (6-mer frequency, TF over GST control) | 1.23 fold enrichment (6-mer frequency, TF over GST control) | 1.42 fold enrichment (6-mer frequency, TF over GST control) | 1.36 fold enrichment (6-mer frequency, TF over GST control)
CTCTGA | 1.18 fold enrichment (6-mer frequency, TF over GST control) | 1.32 fold enrichment (6-mer frequency, TF over GST control) | 1.22 fold enrichment (6-mer frequency, TF over GST control) | 1.21 fold enrichment (6-mer frequency, TF over GST control) | 1.25 fold enrichment (6-mer frequency, TF over GST control) | 1.3 fold enrichment (6-mer frequency, TF over GST control) | 1.17 fold enrichment (6-mer frequency, TF over GST control) | 1.31 fold enrichment (6-mer frequency, TF over GST control) | 1.12 fold enrichment (6-mer frequency, TF over GST control)
TTCTTT | 1.18 fold enrichment (6-mer frequency, TF over GST control) | 1.13 fold enrichment (6-mer frequency, TF over GST control) | 1.21 fold enrichment (6-mer frequency, TF over GST control) | 1.27 fold enrichment (6-mer frequency, TF over GST control) | 1.35 fold enrichment (6-mer frequency, TF over GST control) | 1.11 fold enrichment (6-mer frequency, TF over GST control) | 1.23 fold enrichment (6-mer frequency, TF over GST control) | 1.21 fold enrichment (6-mer frequency, TF over GST control) | 1.17 fold enrichment (6-mer frequency, TF over GST control)
ATACAT | 1.31 fold enrichment (6-mer frequency, TF over GST control) | 1.15 fold enrichment (6-mer frequency, TF over GST control) | 1.25 fold enrichment (6-mer frequency, TF over GST control) | 1.34 fold enrichment (6-mer frequency, TF over GST control) | 1.24 fold enrichment (6-mer frequency, TF over GST control) | 1.21 fold enrichment (6-mer frequency, TF over GST control) | 1.2 fold enrichment (6-mer frequency, TF over GST control) | 1.26 fold enrichment (6-mer frequency, TF over GST control) | 1.32 fold enrichment (6-mer frequency, TF over GST control)
ATAAAT | 1.14 fold enrichment (6-mer frequency, TF over GST control) | 1.15 fold enrichment (6-mer frequency, TF over GST control) | 1.15 fold enrichment (6-mer frequency, TF over GST control) | 1.15 fold enrichment (6-mer frequency, TF over GST control) | 1.15 fold enrichment (6-mer frequency, TF over GST control) | 1.14 fold enrichment (6-mer frequency, TF over GST control) | 1.2 fold enrichment (6-mer frequency, TF over GST control) | 1.23 fold enrichment (6-mer frequency, TF over GST control) | 1.22 fold enrichment (6-mer frequency, TF over GST control)
AAAGTA | 1.14 fold enrichment (6-mer frequency, TF over GST control) | 1.1 fold enrichment (6-mer frequency, TF over GST control) | 1.17 fold enrichment (6-mer frequency, TF over GST control) | 1.13 fold enrichment (6-mer frequency, TF over GST control) | 1.13 fold enrichment (6-mer frequency, TF over GST control) | 1.15 fold enrichment (6-mer frequency, TF over GST control) | 1.1 fold enrichment (6-mer frequency, TF over GST control) | 1.18 fold enrichment (6-mer frequency, TF over GST control) | 1.24 fold enrichment (6-mer frequency, TF over GST control)
